From PubChem BioAssay (Tox21)
“And” between values parts separate entries of the source, which are not always exact repeats. Equal values may be shown once. Results filed as inconclusive are left out. A structure can be active in one record and inactive in another. The source made the active and inactive calls. Unless noted, calls come from the whole dose curve; as a rule, active = well fitted curve in the direction sought with a large enough effect in the repeat runs; inconclusive = weak or mixed curves; inactive = no such curve, though single readings can be large; an effect the other way counts as inactive or inconclusive.

Assays:
[1] = qHTS assay to identify small molecule antagonists of the estrogen receptor alpha (ER-alpha) signaling pathway using the BG1 cell line in the presence of 0.1 nM 17-beta-estradiol - cell viability counter screen (AID 1259241); note: nearly all actives have a fitted effect of over 40% in size; note: potency is the fitted concentration of half-maximal effect
Method in brief: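 In this screen, hormone-deprived VM7Luc4E2 cells were seeded at 4,000 per well, dosed with compound and 0.1 nM estradiol final, and incubated 22 hr at 37C and 5% CO2; fluorogenic live-cell protease signal reported viability.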

[2] = qHTS assay to identify small molecule antagonists of the androgen receptor (AR) signaling pathway using the MDA cell line in the presence of 0.5 nM R1881 - cell viability counter screen (AID 1259242); note: nearly all actives have a fitted effect of over 45% in size; note: potency is the fitted concentration of half-maximal effect
Method in brief: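 Steps: plate MDA-kb2 cells, rest 5 hr at 37C without CO2; pin in compounds in DMSO; add R1881 to 0.5 nM final; incubate 16 hr; add CellTiter-Fluor, 30 min; read fluorescence.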

[3] = qHTS assay to identify small molecule phospholipidosis (PLD) inducers (AID 1259344; active = well fitted curve in the direction sought with a large enough effect; an effect the other way counts as inactive or inconclusive)
Method in brief: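 Accumulated phospholipid, stained red by LipidTOX during 24 h compound treatment of HepG2 cells at 37 C, is quantified from images as pit number and intensity, normalised per cell using Hoechst-stained nuclei.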

[4] = qHTS assay to identify small molecule HDAC inhibitors (AID 1259364); note: potency is the fitted concentration of half-maximal effect;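 note: wild-type HCT-116 cells with endogenous class I/II HDAC activity; nearly all actives have a fitted effect of over 45% in size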
Method in brief: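 Cells (HCT-116, wild type) are seeded at 1,500 per well, incubated overnight, treated with compound in DMSO for 2 hr, then developed with HDAC-Glo I/II reagent for 30 min at room temperature.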

[5] = qHTS assay to identify small molecule HDAC inhibitors - cell viability counter screen (AID 1259365); note: series mostly up to about 92 µM; nearly all actives have a fitted effect of over 50% in size
Method in brief: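 Measured quantity is CellTiter-Glo luminescence from wild-type HCT-116 cells after compound incubation of 2hr at 37C, 5% CO2; reagent developed 30min at room temperature.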

[6] = qHTS assay to identify small molecule antagonists of the sonic hedgehog signaling (Shh) pathway - cell viability counter screen (AID 1259367); note: nearly all actives have a fitted effect of over 55% in size; note: potency is the fitted concentration of half-maximal effect
Method in brief: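 CellTiter-Fluor signal in conditioned medium-stimulated 3T3 Gli1-Luc cells, 23 hr compound exposure, 37C.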

[7] = qHTS assay to identify small molecule agonists of the sonic hedgehog signaling (Shh) pathway (AID 1259368; calls by dose curve;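 note: NIH/3T3-derived 3T3Gli1-Luc cells carrying a stable Gli1-driven firefly luciferase reporter; series mostly up to about 92 µM; nearly all actives have a fitted effect of over 15% in size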)
Method in brief: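 Cells of a mouse NIH/3T3 clone stably expressing luciferase under the Gli1 transcriptional response element are exposed to test chemicals for 24 hr at 37 C. Pathway activation is detected as a rise in luminescence.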

[8] = molecular target: Estrogen receptor beta (Homo sapiens) (UniProt Q92731); assay: qHTS assay to identify small molecule agonists of the estrogen receptor beta (ER-beta) signaling pathway (AID 1259377; active = well fitted activation curve with a large enough effect in the signal ratio in the repeat runs, not every such curve was filed as active; the % refers to the signal ratio)
Chain of Estrogen receptor beta (Homo sapiens) (Q92731 whole entry, looked up): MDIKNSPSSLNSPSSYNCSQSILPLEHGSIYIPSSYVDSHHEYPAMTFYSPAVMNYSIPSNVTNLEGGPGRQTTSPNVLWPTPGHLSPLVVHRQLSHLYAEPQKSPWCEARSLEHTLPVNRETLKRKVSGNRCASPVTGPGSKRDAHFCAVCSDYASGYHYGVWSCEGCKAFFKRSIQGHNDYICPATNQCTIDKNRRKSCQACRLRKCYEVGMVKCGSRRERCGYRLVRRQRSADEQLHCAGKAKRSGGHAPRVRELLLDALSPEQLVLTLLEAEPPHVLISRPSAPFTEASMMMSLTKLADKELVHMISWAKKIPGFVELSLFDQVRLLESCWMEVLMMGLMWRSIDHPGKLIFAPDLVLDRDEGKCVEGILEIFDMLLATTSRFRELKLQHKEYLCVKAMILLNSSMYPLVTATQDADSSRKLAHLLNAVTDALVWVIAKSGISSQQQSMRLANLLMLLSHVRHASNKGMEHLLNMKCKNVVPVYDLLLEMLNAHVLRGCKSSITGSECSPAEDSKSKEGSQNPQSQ
Method in brief: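 Reporter cells (HEK293T, ER-beta-UAS-bla) receive compounds or DMSO after a 6 hr pre-incubation. They then incubate 16 hr at 37C/5% CO2, and fluorescence from LiveBLAzer B/G substrate is measured after 2 hours at room temperature.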

[9] = qHTS assay to identify small molecule agonists of the androgen receptor (AR) signaling pathway in the presence of an antagonist - cell viability counter screen (AID 1259379); note: nearly all actives have a fitted effect of over 25% in size; note: potency is the fitted concentration of half-maximal effect
Method in brief: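 Cytotoxicity is assessed by CellTiter-Fluor in MDA-kb2 cells carrying an MMTV-driven luciferase reporter. Cells receive 3.0uM nilutamide plus compounds at 15 concentrations and incubate 16 hr at 37C without CO2 before fluorescence reading.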

[10] = qHTS assay to identify small molecule agonists of the estrogen receptor beta (ER-beta) signaling pathway - cell viability counter screen (AID 1259380); note: nearly all actives have a fitted effect of over 30% in size; note: potency is the fitted concentration of half-maximal effect
Method in brief: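 Cytotoxicity is measured in parallel with the reporter screen: after 16 hr compound exposure at 37C and a 2 hr LiveBLAzer step, CellTiter-Glo is added to the same ER-beta-UAS-bla HEK293T wells and luminescence read after 30 min.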

[11] = molecular target: Thyrotropin receptor (Homo sapiens) (UniProt P16473); assay: qHTS assay to identify small molecule antagonists of the thyroid stimulating hormone receptor (TSHR) signaling pathway (AID 1259385; calls by dose curve; note: nearly all actives have a fitted effect of over 20% in size)
Chain of Thyrotropin receptor (Homo sapiens) (P16473 whole entry, looked up): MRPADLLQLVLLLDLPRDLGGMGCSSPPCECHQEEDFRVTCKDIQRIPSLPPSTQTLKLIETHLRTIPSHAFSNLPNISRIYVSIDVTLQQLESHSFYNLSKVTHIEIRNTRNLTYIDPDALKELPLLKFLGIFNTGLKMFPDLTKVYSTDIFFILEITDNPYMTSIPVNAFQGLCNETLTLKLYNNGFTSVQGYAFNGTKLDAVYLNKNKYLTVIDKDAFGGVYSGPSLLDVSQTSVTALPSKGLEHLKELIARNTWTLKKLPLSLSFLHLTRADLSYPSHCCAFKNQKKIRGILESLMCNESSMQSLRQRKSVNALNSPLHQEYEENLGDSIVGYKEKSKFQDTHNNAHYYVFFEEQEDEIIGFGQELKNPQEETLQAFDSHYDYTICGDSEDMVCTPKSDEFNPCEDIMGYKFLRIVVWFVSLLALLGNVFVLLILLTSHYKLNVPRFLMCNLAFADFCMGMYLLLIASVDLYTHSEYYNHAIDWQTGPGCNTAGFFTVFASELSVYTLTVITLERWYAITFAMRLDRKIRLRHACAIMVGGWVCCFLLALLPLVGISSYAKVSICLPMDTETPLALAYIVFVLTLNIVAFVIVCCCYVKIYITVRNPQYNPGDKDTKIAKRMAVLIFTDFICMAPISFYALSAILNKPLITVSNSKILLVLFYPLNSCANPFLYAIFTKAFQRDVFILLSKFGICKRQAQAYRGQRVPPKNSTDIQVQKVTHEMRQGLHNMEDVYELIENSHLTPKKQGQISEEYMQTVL
Method in brief: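 Antagonist mode: compound-treated TSHR-expressing HEK293 cells were stimulated with 1.5 ng/mL TSH (final) in presence of Ro20-1724 for 30 min at RT. HTRF cAMP detection after 1 h; each compound tested at 15 concentrations, triplicate.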

[12] = qHTS assay to identify small molecule agonists of the sonic hedgehog signaling (Shh) pathway - cell viability counter screen (AID 1259366); note: nearly all actives have a fitted effect of over 50% in size; note: potency is the fitted concentration of half-maximal effect
Method in brief: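 In quantitative high-throughput format, 3T3 Gli1-Luc cells were exposed to compounds for 24hr and multiplexed for viability using CellTiter-Fluor, incubated 1hr at 37C before the fluorescence read.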

[13] = qHTS assay to identify small molecule antagonists of the sonic hedgehog signaling (Shh) pathway (AID 1259369; calls by dose curve; note: nearly all actives have a fitted effect of over 45% in size; note: potency is the fitted concentration of half-maximal effect)
Method in brief: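 Cells are plated and held 4hr at 37 C, compounds (DMSO) are pinned in, conditioned medium is added to stimulate the pathway, and after 24hr luciferase reagent is added for 30min before luminescence is read.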

[14] = qHTS assay to identify small molecule antagonists of the estrogen receptor beta (ER-beta) signaling pathway - cell viability counter screen (AID 1259382);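 note: HEK293T cells carrying ER-beta-UAS-bla reporter stimulated with estradiol; series mostly up to about 92 µM; nearly all actives have a fitted effect of over 55% in size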
Method in brief: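 Cytotoxicity counter screen multiplexed with the beta-lactamase antagonist assay: GripTite HEK293T ER-beta-bla cells were treated 16 hr with test chemicals in the presence of 1nM 17-beta-estradiol, and viability was measured by CellTiter-Glo.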

[15] = qHTS assay to identify small molecule agonists or antagonists of the thyroid stimulating hormone receptor (TSHR) signaling pathway - wild type cell line counter screen (AID 1259384; calls by dose curve)
Method in brief: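 Counter screen in untransfected Hek293: compounds (15-point titration, triplicate) plus phosphodiesterase inhibitor Ro20-1724 added after 18 h plating; 30 min RT. Intracellular cAMP via competitive d2/cryptate immunoassay, 1 h incubation.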

[16] = molecular target: Estrogen receptor beta (Homo sapiens) (UniProt Q92731); assay: qHTS assay to identify small molecule antagonists of the estrogen receptor beta (ER-beta) signaling pathway (AID 1259378; active = well fitted inhibition curve with a large enough effect in the signal ratio in the repeat runs, not every such curve was filed as active; the % refers to the signal ratio; note: potency is the fitted concentration of half-maximal effect)
Method in brief: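 Antagonist mode: compounds added to beta-lactamase reporter HEK293T ER-beta-UAS cells stimulated with E2 (1nM final), 16 hr at 37C. LiveBLAzer B/G FRET substrate, 2 hours room temperature, fluorescence read-out.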

[17] = molecular target: Estrogen receptor (Homo sapiens) (UniProt P03372); assay: qHTS assay to identify small molecule agonists of the estrogen receptor alpha (ER-alpha) signaling pathway in the presence of an antagonist (AID 1259383; calls by dose curve; note: top concentration of the series differs between compounds; nearly all actives have a fitted effect of over 15% in size)
Chain of Estrogen receptor (Homo sapiens) (P03372 whole entry, looked up): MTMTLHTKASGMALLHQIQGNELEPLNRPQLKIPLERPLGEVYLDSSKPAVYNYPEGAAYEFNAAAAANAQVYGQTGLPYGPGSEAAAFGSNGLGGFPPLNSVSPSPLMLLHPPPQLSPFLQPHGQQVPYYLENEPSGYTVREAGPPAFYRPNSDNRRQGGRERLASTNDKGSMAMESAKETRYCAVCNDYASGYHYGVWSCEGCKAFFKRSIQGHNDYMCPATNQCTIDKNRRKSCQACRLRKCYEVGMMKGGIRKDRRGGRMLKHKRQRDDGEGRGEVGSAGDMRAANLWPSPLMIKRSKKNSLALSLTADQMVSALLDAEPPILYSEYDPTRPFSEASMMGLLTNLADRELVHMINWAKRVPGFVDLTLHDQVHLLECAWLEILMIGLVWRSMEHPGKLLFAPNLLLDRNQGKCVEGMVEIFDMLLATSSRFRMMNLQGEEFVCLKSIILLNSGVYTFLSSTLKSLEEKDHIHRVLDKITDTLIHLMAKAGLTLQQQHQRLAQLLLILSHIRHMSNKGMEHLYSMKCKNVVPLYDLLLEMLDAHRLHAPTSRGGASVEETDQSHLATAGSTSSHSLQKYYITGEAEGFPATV
Method in brief: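 Agonist-mode confirmation in the presence of the ER antagonist ICI-182,780 at 10.0nM final. Breast-derived VM7Luc4E2 reporter cells were exposed to compounds for 22hr, and ERE-driven luciferase was quantified by luminescence.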
% is set by controls: 0 for no effect and ±100 for the full control effect.

CC(=O)S[C@@H]1CC2=CC(=O)CC[C@]2(C)[C@H]2CC[C@@]3(C)[C@@H](CC[C@@]34CCC(=O)O4)[C@H]12
inactive: Potency [1] | Potency [2] | PLD induction [3] 5.04% [at 1.53 µM] | Potency [4] | Potency [5] | Potency [6] | Potency [7] | Potency [8] | Potency [9] | Potency [11]
active: Potency [10] 30.6 µM

CC(C)(C)c1ccc(C(=O)O)cc1
inactive: Potency [1] | Potency [2] | Potency [4] | Potency [5] | Potency [12] | Potency [6] | Potency [7] | Potency [13] | Potency [8] | Potency [9] | Potency [10] | Potency [14] | outcome [15] | Potency [11]

C/C(=C(/OCCOc1ccc(Cl)cc1)c1ccc(Cl)cc1Cl)n1ccnc1
active: Potency [16] 13.3 µM | Potency [10] 15 µM
inactive: Potency [1] | Potency [2] | Potency [4] | Potency [12] | Potency [6] | Potency [7] | Potency [8] | Potency [9] | outcome [15] | Potency [11]

C/C=C(\C)C(=O)OCc1ccccc1
inactive: Potency [1] | Potency [2] | Potency [4] | Potency [5] | Potency [12] | Potency [6] | Potency [7] | Potency [13] | Potency [8] | Potency [16] | Potency [9] | Potency [10] | Potency [14] | outcome [15] | Potency [11]

N=C1N=C(N)c2ccccc21
active: Potency [13] 8.63 µM
inactive: Potency [1] | Potency [2] | Potency [4] | Potency [5] | Potency [7] | Potency [14] | Potency [17]

O=c1cc(-c2ccc(O)cc2)oc2cc(O)cc(O)c12
inactive: Potency [1] | Potency [2] | Potency [7] | Potency [10] | Potency [14] | outcome [15] | Potency [11]
inactive and 30.6 µM (active): Potency [13]
active: Potency [4] 8.75 µM and 17.2 µM | Potency [12] 61.9 µM and 38.6 µM | Potency [6] 48.6 µM

[Cl][Au]([Cl])[Cl]
inactive: Potency [4] | Potency [5] | Potency [7] | outcome [15]
active: Potency [1] 68.6 µM | Potency [2] 24.3 µM | Potency [12] 3.86 µM | Potency [13] 0.172 µM | Potency [9] 54.5 µM

O=C(O)c1c(Cl)cccc1Cl
inactive: Potency [1] | Potency [2] | Potency [4] | Potency [5] | Potency [12] | Potency [6] | Potency [7] | Potency [13] | Potency [8] | Potency [16] | Potency [9] | Potency [10] | Potency [14] | outcome [15] | Potency [11]
